PubChem BioAssay (EPA / NIEHS)
Records with an inconclusive call do not appear. Active and inactive are the calls of the source. How the source made its calls: active means hit-call score of the fitted dose curve at least 0.9, where 1 is the maximum; inconclusive means response in the unintended direction; inactive means score below 0.9.

Molecular target: human RAR-related Orphan Receptor gamma (RORg), RORC (gene 6097) (UniProt P51449)
Experiment: ATG_RORg_TRANS: Attagene TRANS-FACTORIAL HepG2 Assay for human RAR-related Orphan Receptor gamma (RORg) (AID 2283011)
How it was run: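 Chimeric RORg-Gal4 transactivation in transfected HepG2; 24 h exposure; RT-PCR/capillary electrophoresis readout of reporter mRNA, DMSO baseline.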

human RAR-related Orphan Receptor gamma (RORg), RORC (gene 6097), sequence (P51449 whole entry, looked up): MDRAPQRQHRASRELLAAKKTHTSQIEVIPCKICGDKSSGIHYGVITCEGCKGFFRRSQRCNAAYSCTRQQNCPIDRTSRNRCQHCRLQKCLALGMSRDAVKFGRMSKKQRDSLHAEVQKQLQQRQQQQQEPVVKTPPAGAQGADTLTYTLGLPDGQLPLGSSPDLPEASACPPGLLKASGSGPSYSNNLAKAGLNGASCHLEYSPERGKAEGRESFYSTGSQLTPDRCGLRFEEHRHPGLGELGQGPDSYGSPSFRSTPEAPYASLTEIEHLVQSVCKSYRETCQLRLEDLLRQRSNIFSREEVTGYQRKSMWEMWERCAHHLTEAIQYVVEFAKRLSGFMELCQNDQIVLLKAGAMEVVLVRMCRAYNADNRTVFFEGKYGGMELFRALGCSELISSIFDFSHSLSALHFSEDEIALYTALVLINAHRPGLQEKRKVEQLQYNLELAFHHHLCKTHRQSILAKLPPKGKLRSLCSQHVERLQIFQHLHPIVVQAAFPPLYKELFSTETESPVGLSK

outcome, inactive:
CC(=O)OCC(C)OC(C)=O (stereo unspecified), O=c1n(CCO)c(=O)n(CCO)c(=O)n1CCO, CCCCCCCCCCCCCOP(=O)(O)O, Nc1ccc2cc3ccccc3cc2c1, NC(CO)(CO)CO, c1ccc(CNCc2ccccc2)cc1, O=Cc1ccc(CO)o1, CC(C)=CC1CC(C)CCO1 (stereo unspecified), Cc1cc(C)c(C(=O)O)c(C)c1, C[C@]12C=CC(=O)C=C1CC[C@@H]1[C@@H]2[C@@H](O)C[C@@]2(C)[C@H]1CC[C@]2(O)C(=O)CO, CC1(C)[C@H]2CC[C@]1(C)C(=O)C2, CCCCCCC(O)CO (stereo unspecified), CC(=O)OCc1ccco1, O=c1[nH]c(=O)c2[nH]c(=O)[nH]c2[nH]1, C[Si](C)(CCCN)O[Si](C)(C)CCCN, Clc1nc2ccccc2s1, CC(C)(C)c1n[nH]c(=O)n(N)c1=O, O=C(C=Cc1ccccc1)OCc1ccccc1, NC(=O)N=NC(N)=O, CC(=O)Nc1nnc(S(N)(=O)=O)s1, C=C(C)c1cccc(C(C)(C)N=C=O)c1, Cc1ccc([N+](=O)[O-])cc1S(=O)(=O)O, CC=CC(=O)N(CC)c1ccccc1C, C=C(C)C(=O)OCCO, CCCCCCCCCCCCCCCCCC#N, COCC(C)N (stereo unspecified), OC1CCCC1, CC(=O)Oc1ccc(C(C)=O)cc1, CC1=CC[C@H]2C[C@@H]1C2(C)C, Cc1cccc(N)n1, OCCNCc1ccccc1, C=CC(C)(C)C, CCC(C)C=O (stereo unspecified), SCCc1cnccn1, CCCC(=O)OCc1ccccc1, Nc1cccc(C(F)(F)F)c1, CC/C=C\C/C=C\C/C=C\CCCCCCCC(=O)O, CCC(Cc1ccccc1)(C(=O)c1ccc(N2CCOCC2)cc1)N(C)C (stereo unspecified)

Molecular target: Retinoic acid receptor RXR-alpha (Homo sapiens) (UniProt P19793)
Sequence (P19793 whole entry, looked up): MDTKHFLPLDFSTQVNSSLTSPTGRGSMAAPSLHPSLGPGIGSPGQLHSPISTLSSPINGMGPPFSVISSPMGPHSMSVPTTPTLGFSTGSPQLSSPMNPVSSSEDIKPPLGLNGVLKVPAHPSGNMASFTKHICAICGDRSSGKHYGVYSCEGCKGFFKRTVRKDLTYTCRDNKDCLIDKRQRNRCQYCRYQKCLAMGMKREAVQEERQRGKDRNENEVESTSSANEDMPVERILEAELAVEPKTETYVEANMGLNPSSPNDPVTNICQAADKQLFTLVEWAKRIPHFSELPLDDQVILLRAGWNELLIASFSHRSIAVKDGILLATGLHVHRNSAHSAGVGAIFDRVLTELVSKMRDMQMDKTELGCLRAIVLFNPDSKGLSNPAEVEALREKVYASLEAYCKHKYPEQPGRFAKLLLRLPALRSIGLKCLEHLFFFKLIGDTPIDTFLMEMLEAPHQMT
Experiment: ATG_RXRa_TRANS: Attagene TRANS-FACTORIAL HepG2 Assay for human Retinoid X Receptor alpha (RXRa) (AID 2283012)
How it was run: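 Transient transfection of human HepG2 with multiple GAL4-UAS reporter constructs; 24 h compound exposure; total RNA isolated, reverse-transcribed, PCR-amplified, 6-FAM labelled, HpaI-cut, resolved by capillary electrophoresis. Positive-direction fit versus DMSO.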

outcome, inactive:
Nc1ccc2cc3ccccc3cc2c1, CC(C)=CC1CC(C)CCO1 (stereo unspecified), C[C@]12C=CC(=O)C=C1CC[C@@H]1[C@@H]2[C@@H](O)C[C@@]2(C)[C@H]1CC[C@]2(O)C(=O)CO, CC1(C)[C@H]2CC[C@]1(C)C(=O)C2, CCCCCCC(O)CO (stereo unspecified), C[Si](C)(CCCN)O[Si](C)(C)CCCN, Clc1nc2ccccc2s1, NC(=O)N=NC(N)=O, CCCCCCCCCCCCCCCCCC#N, COCC(C)N (stereo unspecified), CC(=O)Oc1ccc(C(C)=O)cc1, CC1=CC[C@H]2C[C@@H]1C2(C)C, Cc1cccc(N)n1, C=CC(C)(C)C, CCC(C)C=O (stereo unspecified), SCCc1cnccn1, CCCC(=O)OCc1ccccc1, CC/C=C\C/C=C\C/C=C\CCCCCCCC(=O)O
